About 79,000 compounds went through this panel and 15% of them were active in at least one assay; those are over-represented in the sample as a whole. Activity calls are given as the source filed them. Cut-off read from the data, not from the text of the source: active = growth inhibition above about 70%; inactive = the rest.
What was measured:
[1] = NCI Yeast Anticancer Drug Screen. Data for the rad52 strain (AID 147);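 note: 0% = growth of vehicle-treated control cultures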; conditions: S. cerevisiae rad52 mutant growth inhibition, stronger effect = higher value
Method in brief: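 Genetically altered yeast (DNA damage repair defect) treated with compound; inhibition calculated relative to vehicle.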

[2] = NCI Yeast Anticancer Drug Screen. Data for the wt1 strain (AID 149);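 note: 0% = growth of vehicle-treated wt1 cultures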; conditions: S. cerevisiae wt1 strain (SPY 50644) growth inhibition, stronger effect = higher value
Method in brief: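 wt1 strain grown with compound or vehicle; inhibition taken from the growth difference.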

[3] = NCI Yeast Anticancer Drug Screen. Data for the rad50EPP+ strain (AID 151);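 note: 0% = growth of vehicle-treated control cultures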; conditions: S. cerevisiae rad50 mutant strain, stronger effect = higher value
Method in brief: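 Strain rad50EPP+; compound exposure; % growth inhibition vs vehicle.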

[4] = NCI Yeast Anticancer Drug Screen. Data for the mgt1 strain (AID 153); conditions: S. cerevisiae mgt1 mutant growth inhibition, stronger effect = higher value
Method in brief: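 Read-out: yeast growth inhibition vs vehicle control. Strain mgt1, drawn from a panel altered in DNA damage repair or cell cycle control.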

[5] = NCI Yeast Anticancer Drug Screen. Data for the rad50 strain (AID 155);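 note: 0% = growth of vehicle-only cultures of the same strain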; conditions: S. cerevisiae rad50 strain growth inhibition, stronger effect = higher value
Method in brief: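 DNA repair mutant yeast, compound exposure, growth read-out; inhibition is taken relative to vehicle.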

[6] = NCI Yeast Anticancer Drug Screen. Data for the mec2-1 strain (AID 157); conditions: S. cerevisiae mec2-1 strain, stronger effect = higher value
Method in brief: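 Cells of the genetically defined mec2-1 yeast strain are incubated with test compound. Inhibition of growth is calculated against vehicle-treated controls.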

[7] = NCI Yeast Anticancer Drug Screen. Data for the rad14 strain (AID 159);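 note: 0% = growth of vehicle-treated control cultures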; conditions: S. cerevisiae rad14 strain growth inhibition, stronger effect = higher value
Method in brief: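 DNA repair-defective yeast, compound-exposed; % growth inhibition derived by comparison with vehicle-treated controls.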

[8] = NCI Yeast Anticancer Drug Screen. Data for the sgs1 mgt1 strain (AID 161);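 note: 0% = growth of cultures given vehicle only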; conditions: S. cerevisiae sgs1 mgt1 strain, stronger effect = higher value
Method in brief: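 Inhibition of yeast growth, normalised to vehicle-treated controls, is reported for a strain bearing genetic alterations in DNA damage repair.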

[9] = NCI Yeast Anticancer Drug Screen. Data for the CLN2oe strain (AID 163);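 note: 0% = growth of vehicle-only control cultures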; conditions: S. cerevisiae CLN2oe strain, stronger effect = higher value
Method in brief: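 Strain altered in cell-cycle control, incubated with compound; growth compared to solvent-treated controls.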

[10] = NCI Yeast Anticancer Drug Screen. Data for the cln2 rad14 strain (AID 165);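 note: 0% = growth equal to vehicle treated cultures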; conditions: S. cerevisiae cln2 rad14 strain, stronger effect = higher value
Method in brief: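 The screen exposed genetically defined yeast (cln2 rad14) to test compounds and scored growth inhibition relative to vehicle-treated controls.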

[11] = NCI Yeast Anticancer Drug Screen. Data for the bub3 strain (AID 167); conditions: S. cerevisiae bub3 mutant strain, stronger effect = higher value
Method in brief: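 In this screen, a yeast mutant lacking normal mitotic checkpoint function is challenged with compound. Relative growth versus vehicle gives the inhibition value.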

[12] = NCI Yeast Anticancer Drug Screen. Data for the wt2 strain (AID 169);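 note: 0% = growth of vehicle-treated yeast cultures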; conditions: S. cerevisiae wt2 strain growth inhibition, stronger effect = higher value
Method in brief: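 Steps: yeast strain treated with compound; growth recorded; inhibition calculated relative to cultures given vehicle alone.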

[13] = NCI Yeast Anticancer Drug Screen. Data for the mlh1 strain (AID 171);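 note: 0% = growth of vehicle-treated control cultures of the same strain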; conditions: S. cerevisiae mlh1 strain growth inhibition, stronger effect = higher value
Method in brief: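 Yeast screen: mutant strain plus compound, growth scored against vehicle control wells.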

[14] = NCI Yeast Anticancer Drug Screen. Data for the sgs1 strain (AID 173);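 note: 0% = growth of vehicle-only control cultures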; conditions: S. cerevisiae sgs1 mutant, stronger effect = higher value
Method in brief: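 Inhibition of yeast growth served as the measure. The mutant strain was treated with each compound, and growth was normalised to cultures receiving vehicle alone.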

[15] = NCI Yeast Anticancer Drug Screen. Data for the mlh1 rad18 strain (AID 175); conditions: S. cerevisiae mlh1 rad18 strain growth inhibition, stronger effect = higher value
Method in brief: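 Compound-treated yeast growth, normalised to vehicle controls. Strain bears defined DNA repair mutations.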

[16] = NCI Yeast Anticancer Drug Screen. Data for the rad18 strain (AID 177); conditions: S. cerevisiae rad18 mutant growth inhibition, stronger effect = higher value
Method in brief: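 Inhibition values reflect reduced yeast growth compared with vehicle-treated controls, using a strain engineered with a DNA damage repair defect.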

[17] = at 5.0 µM (retest, dose inferred, filed as 0.5)
[18] = at 50.0 µM (retest, dose inferred, filed as 5.0)

Measured: growth inhibition

COc1ccccc1/C=C\C(=O)C1COCN1 (stereo unspecified)
inactive: [1]; at 1.2 µM 4% | [1]; at 3.7 µM 14% | [1]; at 11.0 µM 25% | [2]; at 1.2 µM -4% | [2]; at 3.7 µM -4% | [2]; at 11.0 µM -7% | [2]; at 33.0 µM 19% | [3]; at 1.2 µM 11% | [3]; at 3.7 µM 20% | [3]; at 11.0 µM 42% | [4]; at 1.2 µM -1% | [4]; at 3.7 µM -2% | [4]; at 11.0 µM -2% | [4]; at 33.0 µM 53% | [5]; at 1.2 µM 9% | [5]; at 3.7 µM 6% | [5]; [17] -141% | [5]; at 11.0 µM 12% | [6]; at 1.2 µM 4% | [6]; at 3.7 µM 5% | [6]; [17] -49% | [6]; at 11.0 µM 12% | [6]; at 33.0 µM 38% | [6]; [18] 28% | [7]; at 1.2 µM 0% | [7]; at 3.7 µM -1% | [7]; at 11.0 µM 9% | [7]; at 33.0 µM 38% | [8]; [17] -63% | [9]; at 1.2 µM 2% | [9]; at 3.7 µM 1% | [9]; at 11.0 µM 1% | [9]; at 33.0 µM 13% | [10]; [17] -57% | [10]; [18] -60% | [10]; at 50.0 µM 7.45% | [11]; at 1.2 µM 0% | [11]; at 3.7 µM 9% | [11]; [17] -53% | [11]; at 11.0 µM 18% | [11]; at 33.0 µM 69% | [11]; [18] 69% | [12]; at 1.2 µM 2% | [12]; at 3.7 µM 1% | [12]; at 11.0 µM 0% | [12]; at 33.0 µM 37% | [13]; at 1.2 µM 9% | [13]; at 3.7 µM 2% | [13]; at 11.0 µM 12% | [14]; at 1.2 µM 1% | [14]; at 3.7 µM 2% | [14]; at 11.0 µM 18% | [15]; [17] -122% | [16]; at 1.2 µM 0% | [16]; at 3.7 µM 5% | [16]; at 11.0 µM 15% | [16]; at 33.0 µM 67%
active: [1]; at 33.0 µM 71% | [1]; at 100.0 µM 99% | [2]; at 100.0 µM 99% | [3]; at 33.0 µM 73% | [3]; at 100.0 µM 92% | [4]; at 100.0 µM 99% | [5]; at 33.0 µM 95% | [5]; [18] 82% | [5]; at 50.0 µM 97.2% | [5]; at 100.0 µM 98% | [6]; at 50.0 µM 98.7% | [6]; at 100.0 µM 99% | [7]; at 100.0 µM 99% | [8]; [18] 75% | [8]; at 50.0 µM 84.7% | [9]; at 100.0 µM 98% | [11]; at 50.0 µM 97.3% | [11]; at 100.0 µM 99% | [12]; at 100.0 µM 99% | [13]; at 33.0 µM 83% | [13]; at 100.0 µM 99% | [14]; at 33.0 µM 92% | [14]; at 100.0 µM 99% | [15]; [18] 82% | [15]; at 50.0 µM 99.1% | [16]; at 100.0 µM 98%

S=C1C(=Nc2ccccc2)N(c2ccccc2)/C(=N\c2ccccn2)N1c1ccccc1
inactive: [1]; at 1.2 µM -2% | [1]; at 3.7 µM 1% | [1]; at 11.0 µM 44% | [2]; at 1.2 µM -4% | [2]; at 3.7 µM -4% | [2]; at 11.0 µM 21% | [3]; at 1.2 µM -3% | [3]; at 3.7 µM -4% | [3]; at 11.0 µM -3% | [3]; at 33.0 µM 11% | [3]; at 100.0 µM 37% | [4]; at 1.2 µM -6% | [4]; at 3.7 µM -5% | [4]; at 11.0 µM 36% | [5]; at 1.2 µM -3% | [5]; at 3.7 µM -2% | [5]; [17] 41% | [5]; at 11.0 µM 46% | [6]; at 1.2 µM -7% | [6]; at 3.7 µM -1% | [6]; [17] 24% | [6]; at 11.0 µM 28% | [7]; at 1.2 µM -4% | [7]; at 3.7 µM -2% | [7]; at 11.0 µM 36% | [8]; [17] 10% | [9]; at 1.2 µM -8% | [9]; at 3.7 µM -11% | [9]; at 11.0 µM 37% | [10]; [17] 28% | [11]; at 1.2 µM -7% | [11]; at 3.7 µM -13% | [11]; [17] 0% | [11]; at 11.0 µM 31% | [12]; at 1.2 µM -4% | [12]; at 3.7 µM -2% | [12]; at 11.0 µM 27% | [13]; at 1.2 µM -5% | [13]; at 3.7 µM -2% | [13]; at 11.0 µM 37% | [14]; at 1.2 µM -2% | [14]; at 3.7 µM 4% | [14]; at 11.0 µM 66% | [16]; at 1.2 µM -3% | [16]; at 3.7 µM -3% | [16]; at 11.0 µM 57%
active: [1]; at 33.0 µM 99% | [1]; at 100.0 µM 93% | [2]; at 33.0 µM 98% | [2]; at 100.0 µM 98% | [4]; at 33.0 µM 99% | [4]; at 100.0 µM 97% | [5]; at 33.0 µM 98% | [5]; [18] 97% | [5]; at 50.0 µM 98.1% | [5]; at 100.0 µM 91% | [6]; at 33.0 µM 99% | [6]; [18] 98% | [6]; at 50.0 µM 97.9% | [6]; at 100.0 µM 97% | [7]; at 33.0 µM 99% | [7]; at 100.0 µM 95% | [8]; [18] 98% | [8]; at 50.0 µM 98% | [9]; at 33.0 µM 99% | [9]; at 100.0 µM 97% | [10]; [18] 97% | [10]; at 50.0 µM 97.4% | [11]; at 33.0 µM 99% | [11]; [18] 97% | [11]; at 50.0 µM 97.7% | [11]; at 100.0 µM 99% | [12]; at 33.0 µM 99% | [12]; at 100.0 µM 95% | [13]; at 33.0 µM 99% | [13]; at 100.0 µM 96% | [14]; at 33.0 µM 99% | [14]; at 100.0 µM 94% | [15]; [17] 76% | [15]; [18] 97% | [15]; at 50.0 µM 97.8% | [16]; at 33.0 µM 99% | [16]; at 100.0 µM 87%
